CYP2C19 inh: human CYP2C19 inhibition. P33261. CYP2C19 Supersomes, luciferin-H EGE luminescence, 30 min. inhibition, % at 5 µM. 96,000 compounds, 21% hits;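 active = CYP2C19 inhibition above a set limit at 5 µM in the primary screen, cut at about 50% in these data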;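 also: plate controls were negative control wells for no effect and 2.5 mM tranylcypromine positive control for full effect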
CYP2C19 activ: activators of human cytochrome P450 2C19; P33261; recombinant CYP2C19, luciferin-H EGE luminescence; hits give high values; 0 = fully inhibited enzyme, 1 = untreated enzyme; activation factor at 5 µM; 96,000 tested, under 10 active;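 active = activation factor of at least 2 at 5 µM in the primary screen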;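 also: 0 = wells with 2.5 mM tranylcypromine and 1 = vehicle-only wells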
Plk1 PBD FP: Plk1 (human) PBD binding inhibition; Plk1 PBD phosphopeptide binding, fluorescence polarization; 97,000 compounds, 0.13% hits; AID 693; inhibition, %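 (tested at about 20 µM)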; in the data active = inhibition above about 34%, passing the limit was not always enough
PLK1 inh: PLK1 (human) kinase inhibition. P53350. recombinant PLK1 kinase, TR-FRET peptide phosphorylation. inhibition, % at 10 µM. 97,000 compounds, 0.53% hits. AID 619;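 active = inhibition of 50% or more in the single-concentration screen; inactive = inhibition below 50%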;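 also: 0% = DMSO max control and 100% = H-89 dihydrochloride min control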
CYP2C9 act: CYP2C9 (human) activation; P11712; recombinant CYP2C9, luciferin-H conversion, luminescence; hits give high values; factor 1 = untreated enzyme, 0 = blocked; activation factor at 5 µM; 96,000 compounds, 1.4% hits;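 active = activation factor of 2 or more for CYP2C9 at a 5 µM dose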;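 also: 0 = sulfaphenazole-blocked wells and 1 = vehicle-only wells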
Target sequence (P11712 whole entry, looked up): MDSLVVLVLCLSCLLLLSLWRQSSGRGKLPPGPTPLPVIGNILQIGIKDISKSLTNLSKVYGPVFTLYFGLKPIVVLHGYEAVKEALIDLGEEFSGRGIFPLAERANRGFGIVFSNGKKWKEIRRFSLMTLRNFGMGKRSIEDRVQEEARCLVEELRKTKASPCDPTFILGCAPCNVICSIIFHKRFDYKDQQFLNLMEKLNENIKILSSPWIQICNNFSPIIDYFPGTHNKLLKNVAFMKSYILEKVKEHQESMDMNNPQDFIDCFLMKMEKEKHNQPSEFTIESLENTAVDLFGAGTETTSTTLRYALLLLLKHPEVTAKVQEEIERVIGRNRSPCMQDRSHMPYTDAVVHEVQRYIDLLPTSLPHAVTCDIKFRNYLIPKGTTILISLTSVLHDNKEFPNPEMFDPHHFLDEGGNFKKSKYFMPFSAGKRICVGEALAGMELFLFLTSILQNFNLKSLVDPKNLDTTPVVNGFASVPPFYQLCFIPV
CYP2C9 inhib: human CYP2C9 inhibition. inhibition, % at 5 µM. CYP2C9 Supersomes, luciferin-H conversion, luminescence. 96,000 compounds, 20% hits. AID 777;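 active = blocking of liver enzyme CYP2C9 beyond about 50% at 5 µM, limit read from the data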
PLK1 confirm: confirmation of human PLK1 kinase inhibitors; shares compounds with PLK1 inh; 210 compounds, 20% hits; AID 744; recombinant PLK1 kinase, TR-FRET peptide phosphorylation; inhibition, % at 10 µM;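 active = inhibition at or above 50% in each of two repeat confirmation tests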;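 also: 0% = DMSO max control and 100% = H-89 kinase-blocked min control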
Plk1 interf: counter-screen for Plk1 inhibitors: compound assay interference; 210 tested, under 10 active; inhibition (interference), % at 10 µM; Plk1 TR-FRET assay interference, compound added post-reaction; shares compounds with PLK1 inh;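 active = both duplicate runs show 50% or greater inhibition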;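 also: 0% = DMSO max control and 100% = H-89 min control inhibited reaction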
* = called active by the depositor; . = not tested or not shown. Sampled rows, rich in hits. Any-hit rate of the full collection: about 28%.

SMILES	CYP2C19 inh	CYP2C19 activ	Plk1 PBD FP	PLK1 inh	CYP2C9 act	CYP2C9 inhib	others
CON/C=C(\C=Nc1ccc(Cl)cc1)c1ncc(C(F)(F)F)cc1Cl	-13	1.1	-12	3	1.1	-7
COc1ccc(N2C(=O)[C@@H]3[C@H](C2=O)[C@H]2c4ccccc4C=CN2[C@@H]3C(=O)Nc2ccccc2)cc1	15	0.8	-154	-12	0.4	62*
CS(=O)(=O)N1CCN(C(=O)C2c3ccccc3Oc3ccccc32)CC1	97*	0	-11	-17	0.5	50*
CN(CCNC(=O)c1cn(C)c2ccc(S(=O)(=O)N(C)C)cc2c1=O)CCc1ccccc1	6	0.9	1	75*	0.5	47	PLK1 confirm=-5;Plk1 interf=-49
Cc1ccc(-c2nnc3sc(-c4ccc5c(c4)OCCO5)nn23)cc1	.	.	19	-6	.	.
Cc1cc2c3c(c1C)C1(C(=O)N3C(C)(C)CC2C)C(C#N)=C(N)OC2=C1C(=O)CC(C)(C)C2 (centres undefined)	24	0.8	17	-6	0.7	34
CC(OC(=O)CN(C)S(=O)(=O)c1ccc(Cl)cc1)C(=O)Nc1ccc(N2CCOCC2)cc1 (centres undefined)	9	0.9	.	.	1.1	-7
COc1ccc(NC(=O)c2ccco2)cc1NC(=O)c1cccs1	57*	0.4	-20	-2	0.4	55*
CCOC(=O)c1ccc(NC(=O)CCc2nc(-c3cccc(C)c3)no2)cc1	0	1	31	-5	0.5	52*
O=C(NNC(=O)c1cc(-c2ccc(Cl)c(Cl)c2)nc2ccccc12)Nc1ccccc1	18	0.8	-3	-4	0.7	33
CCc1ccccc1N1CC23C=CC(O2)C(C(=O)OCC(C)C)C3C1=O (centres undefined)	42	0.6	6	72*	0.7	28	PLK1 confirm=-9;Plk1 interf=-52
CC(=O)c1cccc(NC(=O)c2cnn3ccccc23)c1	47	0.5	-18	80*	0.8	17	PLK1 confirm=-2;Plk1 interf=-58
Cn1c(NC(=O)c2ccccc2C(F)(F)F)cc(=O)n(C)c1=O	0	1	0	76*	1	-1	PLK1 confirm=4;Plk1 interf=-59
Cc1nc(NCc2ccco2)c2c3c(sc2n1)CCC3	18	0.8	12	-20	0.8	22
O=C(O)c1cccc(Cn2cc(Br)cn2)c1	-5	1	-17	-13	1.1	-8
COc1ccc(-c2csc(NCc3ccco3)n2)cc1C	81*	0.2	.	.	0.4	62*
CCCCNCc1cc(Br)c(OCC(=O)N2CCOCC2)c(OC)c1	-5	1	19	125*	1	-2	PLK1 confirm=-6;Plk1 interf=-49
O=C(CCC(=O)N(CC(=O)NC1CCCC1)Cc1ccc2c(c1)OCO2)Nc1ccccn1	39	0.6	-25	-6	0.1	89*
N#Cc1cc2c(nc1SCC(O)CS(=O)(=O)Cc1ccc(Cl)cc1)CCCC2 (centres undefined)	59*	0.4	-19	3	0.2	81*
Cc1ccc(C(=O)O)cc1S(=O)(=O)N1CCSCC1	5	0.9	-1	82*	0.9	8	PLK1 confirm=-7;Plk1 interf=-57
CC1Cc2nc(SCC(=O)Nc3nccs3)n(C)c(=O)c2S1 (centres undefined)	0	1	7	73*	0.8	17	PLK1 confirm=64*;Plk1 interf=-50
CC(C)(C)NC(=O)COC(=O)Cc1ccc(Cl)cc1	30	0.7	-15	-3	1.1	-9
CCC1C(C#N)=C(N)OC2=C1C(=O)CC(C)(C)C2 (centres undefined)	.	.	-17	-15	.	.
N#CC1=C(SCC(N)=O)NC(=O)CC1c1ccccc1Cl (centres undefined)	29	0.7	-12	2	0.7	27
N#Cc1c(C(F)(F)F)cc(-c2ccco2)nc1SCc1ccccn1	10	0.9	2	-15	0.8	22
SMILES	CYP2C19 inh	CYP2C19 activ	Plk1 PBD FP	PLK1 inh	CYP2C9 act	CYP2C9 inhib	others
O=C(NCc1ccc2c(c1)OCO2)c1ccc(CS(=O)(=O)c2ccc(Br)cc2)o1	55*	0.5	17	76*	0.1	95*	PLK1 confirm=-6;Plk1 interf=-46
NC1(N)OC(CN2C(=O)c3ccccc3C2=O)CS1 (centres undefined)	52*	0.5	16	116*	0.9	12	PLK1 confirm=-10;Plk1 interf=-58
CC1=C(C(=O)OC(C)C)C(c2cccnc2)n2ncnc2N1 (centres undefined)	-4	1	7	83*	0.9	10	PLK1 confirm=5;Plk1 interf=-44
CCC(C)(C)NC(=O)C(c1ccco1)N(C(=O)CNC(=O)c1cccs1)c1cccnc1 (centres undefined)	.	.	-21	109*	.	.	PLK1 confirm=-14;Plk1 interf=-62
CCc1ccc(N(CC(=O)NC2CCCCC2)S(=O)(=O)c2c(C)noc2C)cc1	2	1	12	74*	1	2	PLK1 confirm=-8;Plk1 interf=-59
Fc1ccc(Br)cc1C1C=C(c2cccnc2)Nc2ncnn21 (centres undefined)	88*	0.1	-8	88*	0.5	54*	PLK1 confirm=46;Plk1 interf=-51
COc1ccc(C(=O)c2ccc(OC)c(OC)c2)cc1	37	0.6	-17	0	1.7	-65
Cc1cccc(NC(=O)NCCN2C(=O)C3C4C=CC(C4)C3C2=O)c1 (centres undefined)	80*	0.2	2	73*	0.9	6	PLK1 confirm=-6;Plk1 interf=-53
O=S(=O)(c1ccc(N2CCN(CCO)CC2)nc1)N1CCCCC1	.	.	-18	-12	.	.
CCOCCn1c(N2CCN(c3ccc(OC)cc3)CC2)nc2c1c(=O)[nH]c(=O)n2C	12	0.9	10	-19	0.8	24
Cc1nnc2c(NC(C)C)nc3ccccc3n12	2	1	-10	-3	0.6	37
O=C(CSc1nnc(-c2ccccn2)n1Cc1ccccc1)Nc1ccc2c(c1)OCO2	1	1	-1	-10	0.8	15
Cc1ccnc(N2CCC(C(=O)Nc3ccc4c(c3)CCC4)CC2)n1	27	0.7	.	.	0.9	9
CCN1CCN(CC(=O)Nc2ccc3c(c2)OCCO3)C(=O)C1=O	8	0.9	-32	73*	0.7	26	PLK1 confirm=-3;Plk1 interf=-55
Cc1c(NC(=O)Cn2ccc([N+](=O)[O-])n2)c(=O)n(-c2ccccc2)n1C	3	1	3	-8	1.6	-55
C=CCNC(=O)c1cc(=O)c2ccccc2o1	9	0.9	3	-13	0.8	16
O=C1CN(C(=O)CSc2nnc(C3CC3)n2-c2ccccc2)c2ccccc2N1	12	0.9	37	0	0.9	11
O=C(Nc1ccccc1)Nc1nccs1	12	0.9	0	93*	0.8	16	PLK1 confirm=6;Plk1 interf=-53
O=C(Nc1cc(Cl)cc(Cl)c1)C1CCC(=O)N1Cc1ccccc1Cl (centres undefined)	96*	0	16	-12	0.1	91*
NS(=O)(=O)c1ccc(CNC(=O)c2ccc(Br)o2)cc1	-13	1.1	-2	-10	1.1	-9
COc1ccc(N2CC(C(=O)NC3CC(C)(C)NC(C)(C)C3)CC2=O)cc1 (centres undefined)	-11	1.1	10	70*	0.9	10	PLK1 confirm=-8;Plk1 interf=-50
CC(=O)Nc1ccc(S(=O)(=O)Nc2nc3ccccc3s2)cc1	33	0.7	2	-1	0.4	62*

Screening data: PubChem BioAssay, several laboratories
